# Screens (PubChem)
# GAA glycogen mod: alters human alpha-glucosidase cleavage of glycogen; P10253; recombinant GAA, glycogen substrate, Amplex Red glucose oxidase fluorescence; Potency, µM (doses to about 76.4 µM), inactives show top-dose activity change, negative = inhibition, hits mostly inhibitors; 300,000 tested, 0.38% active; AID 2100;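 further: potency means the concentration at half of the fitted maximal effect; 0% = full enzyme reaction and -100% = no-enzyme basal signal; the screen sought inhibitors and activators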
#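 Natural-substrate format: glycogen cleavage by 4 nM human enzyme, glucose read by Amplex Red coupling (Ex 573, Em 610 nm). Normalized to enzyme and no-enzyme controls.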
# GLA spleen mod: inhibitors or activators of human alpha-galactosidase in spleen homogenate. human spleen homogenate, 4MU-alpha-Gal fluorescence, 40 min. Potency, µM (highest dose often 80 µM), inactives show top-dose activity change, negative = inhibition, hits mostly inhibitors. P06280. 240,000 tested, 0.008% active;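 further: potency means the concentration at half of the fitted maximal effect; 0% = enzyme with vehicle and -100% = no enzyme basal signal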
#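 Spleen homogenate 1 ug + cpd (titration) + 4-MU-alpha-D-galactopyranoside 1 mM; 37C 40 min; 50 mM citrate/phosphate pH 5.0, 0.01% Tween-20; stop pH 10; fluorescence 365/440; AC50 via Hill.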
# aGlu spleen mod: lysosomal alpha-glucosidase (human) modulation; P10253; human spleen homogenate, 4-MU-alpha-glucoside fluorescence; Potency, µM (series often up to 79.9 µM), for the others: top-dose activity change, negative = inhibition, usual class: inhibitors; 240,000 tested, 0.006% active;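 further: potency means the concentration at half of the fitted maximal effect; 0% = enzyme with vehicle and -100% = no enzyme basal signal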
#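 Compounds were titrated against alpha-glucosidase in spleen homogenate at pH 5.0, with 1 mM 4-methylumbelliferyl substrate for 40 min at 37 C. Reactions were quenched with pH 10 NaOH/glycine and fluorescence measured.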
# GLA inh pH 4.5: alpha-galactosidase A (human) inhibition, pH 4.5; purified enzyme, 4-MU-alpha-Gal fluorescence, pH 4.5; activity change, negative = inhibition, % at 105 µM; P06280; 230,000 tested, under 10 active;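 further: 0% = full activity with enzyme and -100% = basal without enzyme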
# Target sequence (P06280 whole entry, looked up): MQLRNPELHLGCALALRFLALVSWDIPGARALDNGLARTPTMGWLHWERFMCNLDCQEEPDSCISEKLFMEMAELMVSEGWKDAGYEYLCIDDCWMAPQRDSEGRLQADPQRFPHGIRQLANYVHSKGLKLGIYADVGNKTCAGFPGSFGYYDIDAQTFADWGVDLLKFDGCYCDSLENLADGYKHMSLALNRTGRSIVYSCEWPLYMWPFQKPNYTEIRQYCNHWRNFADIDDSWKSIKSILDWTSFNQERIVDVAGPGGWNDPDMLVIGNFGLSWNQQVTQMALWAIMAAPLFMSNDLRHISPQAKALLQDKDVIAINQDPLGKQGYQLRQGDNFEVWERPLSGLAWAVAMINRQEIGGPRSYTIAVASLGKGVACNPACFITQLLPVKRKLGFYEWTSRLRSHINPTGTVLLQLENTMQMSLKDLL
# GAA inh: inhibitors of human lysosomal alpha-glucosidase | P10253 | purified human GAA, 4-MU-alpha-glucoside fluorescence | Potency, µM (highest dose often 76.9 µM), for inactives: at the highest dose activity change, negative = inhibition, actives largely listed as inhibitors | 200,000 tested, 0.005% active;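 further: potency means the concentration at half of the fitted maximal effect; plate controls were uninhibited enzyme wells for no effect and no-enzyme background for full effect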
#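 qHTS format, compound range up to 77 uM. Human lysosomal enzyme at 4 nM, 400 uM 4-MU glucoside substrate, pH 5.0, 20 min room temperature; fluorescence after alkaline stop gives activity normalized to controls.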
# N370S GC mod: N370S glucocerebrosidase modulation, Gaucher chaperone candidate | P04062 | N370S GC spleen homogenate, 4MU-glucoside fluorescence | Potency, µM (doses to about 59.4 µM), for inactives: top-dose activity change, negative = inhibition, actives largely listed as inhibitors | 330,000 tested, 0.092% active;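 further: potency means the concentration at half of the fitted maximal effect; 0% = full enzyme activity and -100% = no enzyme basal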
# Active calls of the source: *; ? = inconclusive; nt = not tested or not shown; [ ] = remark or other dose. Sampled rows, rich in hits. Any-hit rate of the full collection: about 0.43%. The call rests on the fitted dose curve; in most records, active means well fitted curve in the direction sought with a large enough effect; inconclusive means small, poorly fitted or top-dose-only effect, or another doubt; inactive means no such curve, though single readings can be large; an effect the other way counts as inactive or inconclusive.
SMILES,GAA glycogen mod,GLA spleen mod,aGlu spleen mod,GLA inh pH 4.5,GAA inh,N370S GC mod
Cn1c(=O)c2sccc2n2c(CCCC(=O)Nc3ccc(F)c(F)c3)nnc12,2µM*,nt,nt,nt,nt,nt
CCOc1ccccc1N1C(=O)CC(N(O)c2ccccc2)C1=O (configuration not stated),-11.9%,12.5%,4.9%,-2.2,-1.0%,-9.4%
COc1ccc(N2C(=O)C(Cl)=C(Nc3c(C)n(C)n(-c4ccccc4)c3=O)C2=O)cc1,25.1µM*,-1.9%,1.8%,-14.0,5.6%,-1.7%
O=C1Nc2ccccc2C(=O)N2[C@H](c3cccc(Br)c3)[C@@H]3C(=O)N(Cc4ccccc4)C(=O)[C@@H]3[C@H]12,nt,nt,nt,nt,nt,-3.4%
Cc1[nH]c2ccccc2c1C(O)CN1CCN(c2cccc(C(F)(F)F)c2)CC1 (configuration not stated),-17.5%,28.2µM*,-5.9%,?,?,?
CCOc1ccc(N(CC(=O)NCc2ccc(OC)cc2)S(=O)(=O)c2c(C)[nH]c(=O)[nH]c2=O)cc1,-12.8%[76.3 µM],nt,nt,nt,nt,11.2µM*
COc1cccc(/C=N/c2oc(-c3ccccc3)cc2C#N)c1O,28µM*,1.6%,-8.3%,-10.6,-3.7%,-16.2%
O=c1oc2ccc(Cl)cc2nc1/C=C(\O)c1cccs1,6.31µM*,-25.1%,-3.8%,7.5,nt,10.8%
c1ccc(CCn2nnnc2C(c2cccnc2)N2CCN(c3ccccc3)CC2)cc1 (configuration not stated),3.0%,4.6%,-3.9%,6.2,-4.1%,-5.0%
FC(F)(F)c1ccc2c(c1)NCC1CCCN21 (configuration not stated),6.31µM*,8.2%,5.0%,4.7,2.9%,2.6%
N#CC1=C(SCC(=O)NC2CC2)NC(=O)C(C#N)C12CCCCC2 (configuration not stated),25.1µM*,-13.4%,-5.9%,11.0,-0.4%,-1.7%
COc1cc(CC(=O)OCC(=O)Nc2sccc2C(N)=O)cc(OC)c1OC,-1.3%,0.3%,-2.1%,2.5,0.8%,1.7%
CCn1c(CNC(=O)c2cccs2)nnc1SCC(=O)Nc1cc(Cl)ccc1C,6.4%,-2.1%,-4.8%,-3.9,-11.7%,-8.5%
N#C/C(=C/c1ccc(F)cc1)C(N)=S,35.5µM*,-2.8%,-5.0%,-6.4,?,15.9%
COc1ccc(CNC(=O)Nc2cccs2)cc1OC,10µM*,5.3%,2.1%,1.8,-7.5%,3.1%
CN1CCN(CCCn2cnc3c(=O)oc4ccccc4c32)CC1,0.4%,2.1%,-6.8%,-14.3,5.4%,-7.4%
Cc1nnc(NC(=O)c2cccc(Br)c2)s1,7.1%,6.4%,-2.2%,0.5,0.0%,?
O=C(Nc1ccn(Cc2ccccc2)n1)c1ccc(F)cc1,5.9%,-4.2%,0.2%,-0.9,1.0%,24.8%
CC1(C)C([N+](=O)[O-])C(c2ccc(O)cc2)NC(c2ccc(O)cc2)C1[N+](=O)[O-] (configuration not stated),4.1%,-9.5%,0.4%,0.3,-1.5%,8.91µM*
Cc1nc(N)sc1-c1csc(N(C)c2ccc(O)cc2)n1,25.1µM*,0.0%,-1.3%,-18.4,0.8%,-26.4%
O=C(COc1ccc2ccccc2c1)NNC(=O)Cc1ccccc1,9.3%,-8.4%,-11.6%,-1.7,-1.3%,-14.7%
Cc1ccc(Nc2ccc(N)cc2S(=O)(=O)O)cc1,?,6.4%,-2.8%,-7.5,-6.6%,-1.2%
COc1ccc2c(c1)c(/C=N/Nc1nc3ccccc3[nH]1)c(C)n2C,28.2µM*,-5.4%,-7.0%,-15.6,?,?
Cc1ccn2c(Nc3ccc4c(c3)OCO4)c(-c3ccc(C)o3)nc2c1,3.98µM*,nt,nt,nt,nt,nt
Nc1nc(-c2ccccc2)c(N=Nc2ccccc2Cl)s1,2.7%,-4.2%,-7.4%,-6.5,-7.6%,10µM*
CCOC(=O)CC(=O)CSc1nc(CC)c(C)cc1C#N,-5.0%,7.1%,-7.6%,10.5,nt,9.7%
CS(=O)(=O)Cc1nc2ccccc2oc1=O,5.58µM*,2.3%,1.9%,8.6,-4.0%,4.3%
